Assay: probe aWnt5a binding to arrayed compounds – biochemical, biotinylated probe, 635/667 nm fluorescence, primary screen (AID 1113);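 note: score merges 667 nm fluorescence intensity with signal-to-noise per printed feature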
Settings: small-molecule microarray, higher = more signal
Work on `CC(=O)Nc1ccc([C@H]2[C@H](C)CC[C@H]3C(=O)N4[C@@H](CC[C@@H](C)[C@@H]4c4ccc(NC(C)=O)cc4)C(=O)N32)cc1` yielded a composite z-score of -0.176. `C=CCN(C(=O)C1N(c2ccc(CCO)cc2)C(=O)C2C(C(=O)O)C3C=CC21O3)C(C)(C)C` (centres undefined) gave a composite z-score of -0.287. Work on `CO[C@H]1COC(=O)[C@H](C)NC(=O)CC=C[C@@H](C)[C@H](NS(=O)(=O)c2ccc(C)cc2)COC(=O)[C@@H](OCc2ccccc2)C=C[C@@H]1C` yielded a composite z-score of -0.248. `COCCCNC(=O)[C@@]1(Sc2ccc(C)cc2)CC(=O)N(Cc2cc(C(F)(F)F)cc(C(F)(F)F)c2)[C@@H]1c1ccc(CO)cc1I` gave a composite z-score of -0.147. Compound `CO[C@H]1COC(=O)CC=C[C@H](C)[C@@H](OC)COC(=O)[C@H](Cc2ccccc2)NC(=O)CC=C[C@@H]1C` has a composite z-score of -0.144. In the case of `COCCOC(=O)N1C(=O)[C@@]2(c3cc(C#CCCO)ccc31)[C@H](C(=O)N1CCCCCCC1)[C@H]1C(=O)O[C@H](c3ccccc3)[C@H](c3ccccc3)N1[C@@H]2c1ccc(O)cc1`, the composite z-score is reported as 0.0775. With `Cc1ccc(N2C(=O)c3ccccc3[C@@H](C(=O)NCc3ccccc3)[C@@H]2c2ccc(CO)cc2)nc1` the composite z-score was -0.148. With `O=C1C2C=CC(C(O)C(c3ccccc3)c3ccccc3)N(Nc3ccc([N+](=O)[O-])cc3)C2C(=O)N1c1ccccc1` (centres undefined) the composite z-score was 0.122.

Assay: probe aShh binding to arrayed compounds – biochemical, biotinylated probe, 635/667 nm fluorescence, primary screen (AID 1114);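 note: probe is biotin-labelled aShh protein from a stem cell growth factor screen; measures binding of labelled protein to compounds printed on the slide; score merges feature fluorescence at 667 nm with signal-to-noise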
Settings: small-molecule microarray, higher = more signal
`CO[C@H]1COC(=O)[C@@H](C)COC(=O)[C@H](Cc2ccccc2)NC(=O)CC=C[C@H]1C` showed a composite z-score of -0.143. In the case of `C=CCC(OC(C)=O)[C@@H]1[C@@H](N(Cc2cccc3ccccc23)C(=O)c2ccc(C)cc2)c2cc(OCCCO)ccc2N1C(=O)c1ccc(-c2ccccc2)cc1` (some centres undefined), the composite z-score is reported as -0.273. For `CC(C)[C@H]1NC(=O)[C@@]23C(=O)N[C@@H](Cc4ccccc4)C2[C@H](C)[C@@]2(C)O[C@H]2C3/C=C/C/C=C\CNC(=O)[C@H](C)NC1=O` (some centres undefined), the composite z-score was -0.367. For `CO[C@H]1COC(=O)[C@@H](Cc2ccccc2)NC(=O)[C@@H](C)COC(=O)CC=C[C@@H]1C`, the composite z-score was -0.124. For `CN1CCC(CCCO)=CC1C1CC1` (centres undefined), the composite z-score was -0.138. In the case of `CC(C)[Si]1(C(C)C)OCc2cc(C3CC3)nc(-c3ccccc3)c21`, the composite z-score is reported as -0.09. `O=C1c2ccccc2[C@](Cc2ccccc2I)(C(=O)O)[C@H](c2ccc(CO)cc2)N1C1CCCCC1` gave a composite z-score of -0.018. Compound `C[C@@H]1NC(=O)CC=C[C@@H](C)[C@@H]2C=C[C@H](O)[C@@H](COC(=O)[C@H](C)NC(=O)CC=C[C@@H](C)[C@@H]3C=C[C@H](O)[C@@H](COC1=O)O3)O2` has a composite z-score of -0.426. With `C=CCc1cccc([C@@H]2[C@@H](C)CC[C@H]3C(=O)N4[C@H](c5cccc(CC=C)c5)[C@@H](C)CC[C@H]4C(=O)N23)c1` the composite z-score was 0.0899. `C=CC[C@@]12N=C(c3ccc(OCCCO)cc3)O[C@@H]1c1ccccc1CN(Cc1ccccc1)C2=O` gave a composite z-score of 0.116. Compound `COc1ccc([C@H]2C[C@H]3C(Br)=C[C@]2(OC)C(=O)[C@]32CO2)cc1` has a composite z-score of -0.0769. Work on `C=CCOC(=O)[C@@H]1[C@H]2C(=O)O[C@H](c3ccccc3)[C@H](c3ccccc3)N2[C@H](c2ccc(OCCOC(=O)[C@H]3C[C@H]4C(=O)N5CCC[C@H]5C(=O)N4[C@H]3c3ccc(O)cc3)cc2)[C@@]12C(=O)Nc1ccccc12` yielded a composite z-score of 0.14. `CC(=O)NCCCC[C@@H]1NC(=O)[C@@H]2C[C@H](C(=O)NCc3ccc(F)cc3)[C@H](c3cccc(OCCO)c3)N2C1=O` showed a composite z-score of 0.0469. `O=C(CS)NCCCCCNC(=O)[C@H]1C[C@H]2C(=O)N3CCC[C@H]3C(=O)N2[C@H]1c1ccc(O)cc1` gave a composite z-score of 0.046. For `C=C(COC)/C(=C/C[C@H](OC(C)=O)c1ccc(OCCO)cc1)c1cnc2ccccc2c1`, the composite z-score was 0.261. `COc1cc([C@@H]2N[C@H](C(=O)O)Cc3c2[nH]c2ccccc32)cc(OC)c1OC` showed a composite z-score of -0.221. Work on `C=CC[C@@]1(C(=O)N2CCOCC2)N=C(c2ccc(OCCCO)cc2)O[C@@H]1c1ccccc1` yielded a composite z-score of -0.184. Compound `COCCOC(=O)N1C(=O)[C@@]2(c3cc(C#CC4=CCCCC4)ccc31)[C@H](c1ccc(O)cc1)N1[C@H](c3ccccc3)[C@H](c3ccccc3)OC(=O)[C@H]1[C@@H]2C(=O)N1CCCCCCC1` has a composite z-score of 0.332. `COCCOC(=O)N1C(=O)[C@@]2(c3cc(C#CC4=CCCCC4)ccc31)[C@H](C(=O)NC[C@H](O)c1ccccc1)[C@H]1C(=O)O[C@H](c3ccccc3)[C@H](c3ccccc3)N1[C@@H]2c1ccccc1OCCO` showed a composite z-score of 0.443. `C=CC[C@]1(C(=O)NCC(O)CO)N=C(c2ccc(OCCCO)cc2)O[C@H]1c1ccccc1` (some centres undefined) showed a composite z-score of 0.108. In the case of `C=CCC(OC(C)=O)[C@@H]1[C@@H](N(Cc2cc3ccccc3o2)C(=O)c2ccc(C)cc2)c2cc(OCCCO)ccc2N1C(=O)c1ccc2ccccc2n1` (some centres undefined), the composite z-score is reported as -0.043. Compound `CC(C)NC(=O)[C@@]1(Cc2ccccc2I)c2ccccc2C(=O)N(C2CCCCC2)[C@H]1c1ccc(CO)cc1` has a composite z-score of 0.448. In the case of `C=C[C@H](OC)[C@@H](OC(=O)Nc1ccc(SC)cc1)c1ccc(OC)c(O)c1`, the composite z-score is reported as -0.0626. `CCc1cccc(NC(=O)O[C@H]2[C@H](OC(=O)Nc3ccccc3)[C@@H](OC(=O)Nc3ccccc3)[C@@H](OC)O[C@@H]2CO)c1` gave a composite z-score of 0.19. Work on `COCCOC(=O)N1C(=O)[C@@]2(c3cc(C#CCC(C(=O)OC)C(=O)OC)ccc31)[C@H](C(=O)N1CCN(c3ncccn3)CC1)[C@H]1C(=O)O[C@H](c3ccccc3)[C@H](c3ccccc3)N1[C@@H]2c1ccc(O)cc1` yielded a composite z-score of 0.272. `COc1ccc(-c2cc3c(c(-c4ccccc4)n2)[Si](C(C)C)(C(C)C)O[C@H]3c2ccccc2)cn1` gave a composite z-score of -0.0626. For `CCC(=O)[C@]12O[C@@]3([C@@H]4C(=O)OCC[C@@H]41)N(Cc1ccccc1)C(C)=C(C(=O)OC)[C@@H](c1ccccc1)N3C2=O`, the composite z-score was -0.0653. Work on `CO[C@@H]1COC(=O)[C@H](C)NC(=O)CC=C[C@@H](C)[C@H](NS(=O)(=O)c2ccc(C)cc2)COC(=O)CC=C[C@@H]1C` yielded a composite z-score of -0.138. Compound `CC(=O)Nc1ccc([C@H]2[C@H](C)CC[C@H]3C(=O)N4[C@@H](CC[C@@H](C)[C@@H]4c4ccc(NC(C)=O)cc4)C(=O)N32)cc1` has a composite z-score of 0.168. Compound `C=CCN(C(=O)C1N(c2ccc(CCO)cc2)C(=O)C2C(C(=O)O)C3C=CC21O3)C(C)(C)C` (centres undefined) has a composite z-score of -0.27. In the case of `CO[C@H]1COC(=O)[C@H](C)NC(=O)CC=C[C@@H](C)[C@H](NS(=O)(=O)c2ccc(C)cc2)COC(=O)[C@@H](OCc2ccccc2)C=C[C@@H]1C`, the composite z-score is reported as -0.167. `COCCCNC(=O)[C@@]1(Sc2ccc(C)cc2)CC(=O)N(Cc2cc(C(F)(F)F)cc(C(F)(F)F)c2)[C@@H]1c1ccc(CO)cc1I` gave a composite z-score of 0.267. `CO[C@H]1COC(=O)CC=C[C@H](C)[C@@H](OC)COC(=O)[C@H](Cc2ccccc2)NC(=O)CC=C[C@@H]1C` gave a composite z-score of -0.11. With `COCCOC(=O)N1C(=O)[C@@]2(c3cc(C#CCCO)ccc31)[C@H](C(=O)N1CCCCCCC1)[C@H]1C(=O)O[C@H](c3ccccc3)[C@H](c3ccccc3)N1[C@@H]2c1ccc(O)cc1` the composite z-score was 0.814. `Cc1ccc(N2C(=O)c3ccccc3[C@@H](C(=O)NCc3ccccc3)[C@@H]2c2ccc(CO)cc2)nc1` showed a composite z-score of 0.901. `O=C1C2C=CC(C(O)C(c3ccccc3)c3ccccc3)N(Nc3ccc([N+](=O)[O-])cc3)C2C(=O)N1c1ccccc1` (centres undefined) showed a composite z-score of -0.0211.

— PubChem BioAssay
